Test results reported in PubChem BioAssay AID940 (Emory University Molecular Libraries Screening Center, 2007).
The campaign covered roughly 260,000 compounds. About 2,200 (0.85%) were called active.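 Rule for the calls: active = compounds whose cAMP rise, as percent of the full-agonist control response, exceeds 60; inactive = the rest.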 What follows is part of a selection rich in actives, with near analogues and random picks from the rest.

Molecular target: Prostaglandin E2 receptor EP2 subtype (Homo sapiens) (UniProt P43116)
Experiment: modulation of human EP2 prostaglandin signaling – cell-based, HTRF cAMP, PGE2 stimulation, primary screen (AID 940);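 note: rat C6 glioma line stably carrying human EP2 under a CMV promoter; the protocol text gives 20 µM as final concentration; 100% = response of wells given 1 µM PGE2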
Settings: EP2-expressing cells, cAMP HTRF FRET, PGE2 co-stimulation; at 25 µM; active compounds read high

Sequence of Prostaglandin E2 receptor EP2 subtype (Homo sapiens) (P43116 whole entry, looked up): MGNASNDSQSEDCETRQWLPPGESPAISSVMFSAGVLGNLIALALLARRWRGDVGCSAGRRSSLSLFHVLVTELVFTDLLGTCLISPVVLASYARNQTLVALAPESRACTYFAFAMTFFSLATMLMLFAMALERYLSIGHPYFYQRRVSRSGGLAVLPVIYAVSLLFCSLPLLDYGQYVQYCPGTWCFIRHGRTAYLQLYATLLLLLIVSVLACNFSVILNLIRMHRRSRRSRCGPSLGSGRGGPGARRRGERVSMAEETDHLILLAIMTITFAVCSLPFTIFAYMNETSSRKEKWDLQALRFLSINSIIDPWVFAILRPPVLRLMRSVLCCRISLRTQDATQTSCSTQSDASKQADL

Row | SMILES | induction
1 | CCc1cc2cc3c(cc2nc1SCC(=O)Nc1ccccc1Br)OCCO3 | -3.39% (inactive)
2 | COc1ccc(NCc2nnc(SCC(=O)Nc3ccccc3OC)n2C)cc1 | -42.3% (inactive)
3 | CC1CCCN(CC(=O)N2CCN(C(=O)CN3CCCC(C)C3)CC2)C1 (centres undefined) | -44.2% (inactive)
4 | Oc1ccc(/C=N/N(Cc2ccccc2)c2ccccc2)cc1 | 67.5% (active)
5 | Cc1nc2ccccc2c(-c2ccccc2)c1C(=O)c1ccccc1 | 94.7% (active)
6 | Cc1ccc(Cn2c3ccccc3n3c(SCC(=O)N4CCc5ccccc54)nnc23)cc1 | -8.29% (inactive)
7 | COC(=O)C1=C(C)N(C)C(=S)NC1c1ccccc1 (centres undefined) | -3.11% (inactive)
8 | COc1ccccc1NC(=S)N1CCN(C(c2ccccc2)c2ccccc2)CC1 | 61.4% (active)
9 | Cc1ccc(NC(=O)CSc2nccc(=O)[nH]2)c(C)c1 | -21.1% (inactive)
10 | Cc1ccc(CC(=O)NCc2ccco2)cc1 | 8.03% (inactive)
11 | CC1(C)Cc2c(C#N)c(SCc3nc4ccccc4[nH]3)nc(N3CCOCC3)c2CO1 | -21.7% (inactive)
12 | CCC(C)OC(=O)C(C)n1cnc2sc(C(=O)Nc3ccccc3OC)c(C)c2c1=O (centres undefined) | -16.1% (inactive)
13 | CC1(C)Cc2nc3sc4c(SCC(=O)NC(c5ccccc5)c5ccccc5)ncnc4c3cc2CO1 | 70.1% (active)
14 | CCOC(=O)c1c(-c2cccc(C)c2)csc1NC(=O)c1c(-c2ccccc2)noc1C | 34.1% (inactive)
15 | Cn1c(C(=O)O)ccc1S(=O)(=O)N(Cc1ccccc1)Cc1ccccc1 | 21.3% (inactive)
16 | Cc1ccc2nc(NC(=O)c3c(O)c4cccc5c4n(c3=O)CC5)sc2c1 | -11.9% (inactive)
17 | COc1ccc2[nH]cc(CCNC(=O)C3CCN(c4nc5ccccc5n4C)CC3)c2c1 | -102% (inactive)
18 | CN(C)CCOc1ccc(Cl)cc1C(C)(C)C | -0.86% (inactive)
19 | O=[N+]([O-])c1ccc(Sc2nc3c(c(C(F)(F)F)n2)CCCC3)nc1 | 34.3% (inactive)
20 | CCC(=O)OCc1c(C(F)(F)F)nn(C)c1Oc1cccc(C(F)(F)F)c1 | 62.3% (active)
21 | COc1cc(CN2CCN(C(=O)c3cc(OC)c(OC)c(OC)c3)CC2)cc(OC)c1O | -32.7% (inactive)
22 | c1cncc(-c2nnc3n2C2(CCCCC2)Cc2ccccc2-3)c1 | 16.9% (inactive)

Row | SMILES | induction
23 | C#CCN(N(C)c1ncc(C(F)(F)F)cc1Cl)S(=O)(=O)c1ccc2ccccc2c1 | 61.4% (active)
24 | CCC(c1nnnn1C1CCCC1)N(Cc1cccs1)Cc1cc2cccc(C)c2[nH]c1=O (centres undefined) | 46.6% (inactive)
25 | Cc1ccc(Nc2cc(C)nc3c(C)ccc([N+](=O)[O-])c23)cc1 | 66.4% (active)
26 | CCn1c(C)nnc1SCC(=O)Nc1ccc(Br)cc1 | -1.86% (inactive)
27 | Cn1nnc2cc(NC(=O)Nc3ccc(F)cc3)ccc21 | -20.8% (inactive)
28 | O=C(Nc1ccccc1N1CCCCC1)c1cccc(F)c1 | 66.7% (active)
29 | O=c1oc2ccccc2cc1-c1csc(Nc2cccc(O)c2)n1 | -123% (inactive)
30 | COc1ccccc1NC(=S)N(Cc1cc2c(C)cc(C)cc2[nH]c1=O)C1CCCC1 | 3.07% (inactive)
31 | COc1cccc(/C(O)=C2/C(=O)C(=O)NC2c2cccs2)c1 (centres undefined) | 4.28% (inactive)
32 | CCOC(=O)C1=C(CNC2CCCCC2)NC(=O)NC1c1cc(C)ccc1C (centres undefined) | 34.3% (inactive)
33 | Cc1nn(CC#N)c(=O)n1N(C)c1ncc(C(F)(F)F)cc1Cl | 2.11% (inactive)
34 | Cc1cc(NC(=O)CSc2nc3cc(Cl)ccc3c(=O)n2Cc2ccco2)no1 | -4.33% (inactive)
35 | CCc1cc(N2C3CCC2CC(O)(c2ccco2)C3)n2nc3nc(C)cc(C)c3c2n1 (centres undefined) | 13.8% (inactive)
36 | C=CCn1c(SC(C)C(=O)OC)nc2c1c(=O)[nH]c(=O)n2C (centres undefined) | -1.3% (inactive)
37 | CN1c2ncccc2C(=O)NC12CCN(C(=O)Cn1ncc3ccccc3c1=O)CC2 | -10.6% (inactive)
38 | CCC(C)c1ccc(O)c(/C=N/O)c1 (centres undefined) | 4.26% (inactive)
39 | O=C(NCC1CCCO1)C(=O)Nc1cc(Cl)cc(Cl)c1 (centres undefined) | -89.4% (inactive)
40 | CSc1ncc(C(=O)N2CC(CN3CCOCC3)c3ccccc32)cn1 (centres undefined) | -3.66% (inactive)
41 | COC(=O)C1NN=C(C(=O)c2ccc(Br)cc2)C1c1cccc(Br)c1 (centres undefined) | 0.95% (inactive)
42 | COc1ccc(-c2csc(N3N=C(C)CC3=O)n2)cc1 | -82.9% (inactive)
43 | COC(=O)CSc1nc2ccccc2c(=O)n1Cc1ccccc1 | 47.6% (inactive)
44 | CC(C)(C)c1nc2ccccc2c(=O)n1N1C(=O)c2ccccc2C1=O | 65.2% (active)

Row | SMILES | induction
45 | CC(C)n1c(=O)oc2cc(S(=O)(=O)N3CCCC(C(N)=O)C3)ccc21 (centres undefined) | -51.2% (inactive)
46 | CC1=CC(C)(C)N(C(=O)CSc2nccn2C)c2cc(C)ccc21 | 43.9% (inactive)
47 | O=C(COC(=O)c1cccc(Br)c1)Nc1cccc2c1C(=O)c1ccccc1C2=O | -14.5% (inactive)
48 | CCCC(=O)Nc1ccc(Cl)c(NC(=O)c2ccc(Br)o2)c1 | 6.2% (inactive)
49 | S=C1Nc2cc(Cl)ccc2Sc2ccccc21 | 11.7% (inactive)
50 | COc1ccc(C(=O)N2CCc3cc(OC)c(OC)cc3C2c2ccccc2)cc1OC (centres undefined) | 24.2% (inactive)
51 | O=C(CCSc1nc(-c2ccco2)cc(C(F)(F)F)n1)NC1CCCCC1 | -7.93% (inactive)
52 | CC(C)[C@H](Cn1nc(-c2cccs2)ccc1=O)NC(=O)Cn1cnc2ccccc2c1=O | -6.72% (inactive)
53 | CCOc1ccc(-c2nnc(-c3ccco3)o2)cc1 | -1.22% (inactive)
54 | CC(=O)c1ccc2c(c1)c1ccccc1n2CC(C)C | 66.9% (active)
55 | Cc1cc(-c2cnc(C)nc2C2CCN(C(=O)Cc3ccc(C)s3)CC2)on1 | -15.1% (inactive)
56 | COc1cc(C2NC(=O)NC(C)=C2C(=O)Nc2cc(Cl)ccc2C)cc(OC)c1OC (centres undefined) | -22.7% (inactive)
57 | Cc1cc(C)nc(SCCn2c(N3CCC(C)CC3)nc3c2c(=O)[nH]c(=O)n3C)n1 | 1.48% (inactive)
58 | Cc1ccc(/C=N/NC(=O)CSc2ccccn2)o1 | -4.32% (inactive)
59 | Cc1ccc(C(=O)c2c(NC(=O)c3ccncc3)sc3c2CCCC3)cc1 | 68.7% (active)
60 | O=C(c1cccs1)N1CCCC(c2nc(-c3ccc(F)cc3)no2)C1 (centres undefined) | -45.6% (inactive)
61 | CC1(C)C2CCC1(C)C(OC(=O)c1ccc(O)cc1)C2 (centres undefined) | 67.5% (active)
62 | CN(C(=O)CSc1nc(C2CC2)nc2ccccc12)c1nc(-c2ccccc2)cs1 | 0.29% (inactive)
63 | CNc1ncnc2c1ncn2[C@@H]1O[C@H](CO)[C@H](O)C1O (some centres undefined) | 15.2% (inactive)
64 | CCCC(NC(=O)c1cnc(SC)nc1)c1cccs1 (centres undefined) | -29.9% (inactive)
65 | CCOC(=O)CC(=O)CSc1nc(-c2ccccc2)cc(-c2ccc(Cl)cc2)c1C#N | 9.52% (inactive)
66 | Cc1ccccc1C(=O)Nc1ccc(N2CCCCCC2)cc1 | -79.9% (inactive)

Row | SMILES | induction
67 | CCOC(=O)C(=O)Nc1sc(C(=O)Nc2cc(C)ccc2C)c(C)c1C(=O)OC | -1.65% (inactive)
68 | CCc1ccc(NC(=O)C2CCN(C(=O)c3cccs3)CC2)cc1 | 15.7% (inactive)
69 | O=C(CSc1nnc2c(n1)[nH]c1ccc(F)cc12)Nc1cccc2ccccc12 | -43.9% (inactive)
70 | CC1CCCC(C)N1C(=O)[C@H]1C[C@@H](c2cccs2)NS(=O)(=O)N1C (some centres undefined) | -34.9% (inactive)
71 | O=c1c2ccccc2nc2n1C1(CCCCC1)Cc1ccccc1-2 | 68.8% (active)
72 | COc1ccc(C)c(Cn2c(-c3nonc3N)nc3ccccc32)c1 | 69% (active)
73 | CC1(C(=O)N(CC(=O)NCc2ccc(F)cc2)C2CCCC2)CC(=O)N=C2C=CC=CN21 (centres undefined) | -9.59% (inactive)
74 | c1ccc(C(c2nnnn2C2CCCCC2)N2CCc3ccccc3C2)cc1 (centres undefined) | 68.5% (active)
75 | COc1ccccc1NC(=O)Cn1nc(C)n2c(cc3occc32)c1=O | -27.1% (inactive)
76 | CCCc1cc(-c2n[nH]c(=S)n2CC)c2ccccc2n1 | 20.9% (inactive)
77 | CCOCCCNC(=O)CSc1ncnc2c1sc1nc3ccccc3cc12 | -36% (inactive)
78 | COC(=O)Cn1c(C)nc2ccccc2c1=O | 6.77% (inactive)
79 | O=Cc1ccc(Oc2cccc(C(F)(F)F)c2)nc1 | 16.6% (inactive)
80 | CC(C)(C)c1cc(P(=O)(c2ccccc2)c2ccccc2)ccc1O | 66.9% (active)
81 | CCn1cc(S(=O)(=O)N2CCC(CCc3ccc(C(=O)O)cc3)CC2)c(C)n1 | -33.1% (inactive)
82 | CCCC(=O)Nc1ncnc2c1ncn2C1O[C@@H]2COP(=O)(O)O[C@H]2[C@H]1OC(=O)CCC (some centres undefined) | 107% (active)
83 | O=C(Nc1cc(Cl)cc(Cl)c1)C1CCN(C(=O)c2cccs2)CC1 | -118% (inactive)
84 | COc1ccc(N=Nc2ccc(O)c(P(=O)(c3ccccc3)c3ccccc3)c2)cc1 | 25.3% (inactive)
85 | Cc1ccc(C)c(NC(=O)c2ccc3nccnc3c2)c1 | -54% (inactive)
86 | CCOC(=O)c1c(-c2ccc(C)cc2C)csc1NC(=O)CSc1nnnn1C | 63.5% (active)
87 | Cc1cc(C)cc(NS(=O)(=O)c2ccc(Oc3ncc(C(F)(F)F)cc3Cl)cc2)c1 | 57.5% (inactive)
88 | CCOC(=O)c1c(-c2cccc(N)c2)cn2ccccc12 | -32.9% (inactive)

Row | SMILES | induction
89 | CC(=O)c1ccc(S(=O)(=O)N2CCC(n3c(C)nc4cc(F)ccc43)CC2)cc1 | -40.5% (inactive)
90 | CCc1nn(CC(=O)NC(C)c2ccccn2)c(=O)c2cc3ccsc3n12 (centres undefined) | -14.5% (inactive)
91 | CCOC(=O)c1c(CN2CCOCC2)nc2ccc(Cl)cc2c1-c1ccccc1 | 22.7% (inactive)
92 | CC(C)(C)Oc1ncc(Br)c(OC(C)(C)C)n1 | 31.4% (inactive)
93 | Cc1cc(CN2CCc3c(nc(N4CCCC4)[nH]c3=O)C2)c(C)n1-c1cccnc1 | -32.9% (inactive)
94 | c1csc(-c2cn3c(n2)SCC3)c1 | -16.2% (inactive)
95 | NC(=O)C1CCN(Cc2nnnn2Cc2ccccc2)CC1 | 25.5% (inactive)
96 | CCn1c(COc2ccc(Br)cc2)nnc1SCC(=O)NCc1ccccc1 | 19.8% (inactive)
97 | O=P(O)(CP(=O)(c1ccccc1)c1ccccc1)c1ccccc1O | -5.29% (inactive)
98 | c1ccc(-c2cc(N3CCCCC3)c3ccccc3n2)cc1 | 40.2% (inactive)
99 | Cc1ccc2[nH]c(=O)c(CN(CCc3ccccc3)Cc3nnnn3C3CCCCC3)cc2c1 | 71.2% (active)
100 | O=C(Nc1ccccc1N1CCCCC1)c1ccc2nccnc2c1 | 87.1% (active)
101 | CC(=O)NCC(O)c1ccc([N+](=O)[O-])cc1 (centres undefined) | 1.39% (inactive)
102 | CC1=CC(C)(C)N(C(=O)CSc2nnc(-c3ccccc3)o2)c2ccc(C)cc21 | 61.5% (active)
103 | COc1ccc(C)cc1N(CC(=O)NC1CCCC1)C(=O)c1snc(C(N)=O)c1N | -63.9% (inactive)
104 | Cc1n[nH]c(=S)n1/N=C/c1ccc(Br)o1 | -3.02% (inactive)
105 | CCOC(=O)C1CCN(C(=O)Nc2c[nH]c3ccc(OC)nc3c2=O)CC1 | -39.3% (inactive)
106 | Cc1nn2c(c1-c1ccccc1)N=C(c1ccco1)CC2c1ccccc1 (centres undefined) | 83.8% (active)
107 | COc1ccc(C2CC(c3cccs3)=NN2c2ccccc2)cc1 (centres undefined) | 21.6% (inactive)
108 | COC(=O)c1c(NC(=O)C2CC2)sc(C(=O)Nc2cc(C)ccc2C)c1C | -75.5% (inactive)
109 | CC(C)(C)C(=O)c1cn(CC(=O)N2CCCCC2)c2ccccc12 | -9.2% (inactive)
